For part of these data: Potency and affinity values are given separately. Calls of active or inactive are those of the source. Unless noted, how the calls were made is not given here.
Experiments:
[1] = antimalarial activity against Dd2 strain (AID 2302;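 active means growth inhibition above 50% at the single 2 µM test dose, taken to imply half-maximal potency below 2 µM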;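 further: 0% = DMSO untreated growth and 100% = chloroquine plus artemisinin killed control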); conditions: P. falciparum Dd2 in RBCs, LDH growth readout, 72 h; at 2 µM; stronger effect = higher value
[2] = human hepatoma cell viability loss – ATP luminescence, cytotoxicity control for P. falciparum antimalarial project, primary screen (AID 2303;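 active means inhibition above 50%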;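 further: 0% = DMSO wells and 100% = digitonin-killed cells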); conditions: HepG2 viability, 24-48 h, at 10 µM, stronger effect = higher value
[3] = molecular target: L-lactate dehydrogenase (Plasmodium falciparum (isolate CDC / Honduras)) (UniProt Q27743); test: PfLDH activity inhibition – cell lysate, 3D7 strain, counter-screen for P. falciparum growth inhibition project (AID 2304);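 further: 0% = vehicle and 100% = reference inhibitor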; conditions: P. falciparum 3D7 crude extract, LDH APAD/NBT absorbance; at 2 µM; stronger effect = higher value
L-lactate dehydrogenase (Plasmodium falciparum (isolate CDC / Honduras)), sequence (Q27743 whole entry, looked up): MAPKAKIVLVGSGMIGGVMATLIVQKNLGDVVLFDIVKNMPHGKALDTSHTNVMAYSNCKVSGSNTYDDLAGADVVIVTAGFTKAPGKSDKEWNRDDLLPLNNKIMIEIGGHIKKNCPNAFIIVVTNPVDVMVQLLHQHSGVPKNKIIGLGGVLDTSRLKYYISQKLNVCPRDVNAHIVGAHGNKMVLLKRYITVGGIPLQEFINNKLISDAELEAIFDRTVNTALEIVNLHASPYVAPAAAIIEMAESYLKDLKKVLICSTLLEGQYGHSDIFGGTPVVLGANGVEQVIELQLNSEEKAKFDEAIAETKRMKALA

[4] = inhibition of 3D7 malaria parasite growth – strain 3D7 (AID 2306);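 further: 0% = DMSO wells and 100% = chloroquine plus artemisinin control wells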; conditions: P. falciparum 3D7 erythrocytic growth, LDH absorbance, 72 h; at 2 µM; stronger effect = higher value
[5] = molecular target: Calcium-dependent protein kinase 1 (Plasmodium falciparum (isolate 3D7)) (UniProt P62344); test: PfCDPK1 kinase inhibitors, biochemical, TCAMS library (AID 1159585; cut-off not given, nearly all actives have IC50 up to about 0.98 µM;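 further: inhibitors leave more ATP so luminescence rises with inhibition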); conditions: recombinant PfCDPK1, Kinase-Glo ATP depletion luminescence
Calcium-dependent protein kinase 1 (Plasmodium falciparum (isolate 3D7)), sequence (P62344 whole entry, looked up): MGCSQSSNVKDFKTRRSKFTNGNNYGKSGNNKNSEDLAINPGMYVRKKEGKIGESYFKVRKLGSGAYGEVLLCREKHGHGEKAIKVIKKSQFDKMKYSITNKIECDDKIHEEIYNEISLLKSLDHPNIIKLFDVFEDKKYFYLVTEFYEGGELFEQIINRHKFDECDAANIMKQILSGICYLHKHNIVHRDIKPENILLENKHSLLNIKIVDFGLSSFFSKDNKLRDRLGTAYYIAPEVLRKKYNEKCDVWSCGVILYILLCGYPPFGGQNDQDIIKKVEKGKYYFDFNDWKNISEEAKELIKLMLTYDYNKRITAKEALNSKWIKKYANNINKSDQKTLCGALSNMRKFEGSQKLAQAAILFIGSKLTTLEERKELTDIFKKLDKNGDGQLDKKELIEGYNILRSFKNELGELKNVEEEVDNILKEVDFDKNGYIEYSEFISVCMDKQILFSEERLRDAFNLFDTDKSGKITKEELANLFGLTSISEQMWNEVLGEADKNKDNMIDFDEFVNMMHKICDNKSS

[6] = molecular target: Plasmodium falciparum protein kinase 6 (PK6, PF3D7_1337100) (UniProt Q8IDW1); test: PfPK6 kinase inhibitors, biochemical, TCAMS library (AID 1159586); conditions: recombinant PfPK6, Kinase-Glo ATP depletion luminescence
Plasmodium falciparum protein kinase 6 (PK6, PF3D7_1337100), sequence (Q8IDW1 1-305): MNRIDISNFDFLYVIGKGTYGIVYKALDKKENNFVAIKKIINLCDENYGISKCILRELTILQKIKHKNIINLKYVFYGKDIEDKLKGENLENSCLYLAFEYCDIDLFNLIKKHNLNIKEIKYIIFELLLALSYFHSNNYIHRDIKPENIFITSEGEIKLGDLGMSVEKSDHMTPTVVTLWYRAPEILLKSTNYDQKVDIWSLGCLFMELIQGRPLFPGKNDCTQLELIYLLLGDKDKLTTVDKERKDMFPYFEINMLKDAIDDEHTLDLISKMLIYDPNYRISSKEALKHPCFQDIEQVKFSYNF

[7] = molecular target: Protein kinase 7 (PK7), Plasmodium falciparum 3D7 (PF3D7_0213400) (UniProt Q7YTF7); test: inhibition of Plasmodium PK7 catalytic activity – biochemical, TCAMS antimalarial set, Kinase-Glo luminescence (AID 1159587); conditions: recombinant PfPK7, Kinase-Glo ATP depletion luminescence
Protein kinase 7 (PK7), Plasmodium falciparum 3D7 (PF3D7_0213400), sequence (Q7YTF7 1-343): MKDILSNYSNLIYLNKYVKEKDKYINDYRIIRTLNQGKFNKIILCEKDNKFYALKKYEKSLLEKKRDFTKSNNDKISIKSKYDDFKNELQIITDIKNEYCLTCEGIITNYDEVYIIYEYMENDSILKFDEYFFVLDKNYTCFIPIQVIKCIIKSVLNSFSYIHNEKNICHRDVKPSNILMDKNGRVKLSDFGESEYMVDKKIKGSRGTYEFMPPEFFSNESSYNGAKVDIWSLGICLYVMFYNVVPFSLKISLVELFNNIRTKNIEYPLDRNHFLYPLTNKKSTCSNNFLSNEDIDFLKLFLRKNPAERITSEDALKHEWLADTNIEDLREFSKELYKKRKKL

[8] = molecular target: Calcium-dependent protein kinase 4 (Plasmodium falciparum (isolate 3D7)) (UniProt Q8IBS5); test: PfCDPK4 kinase inhibitors, biochemical, TCAMS library (AID 1159588; cut-off not given, nearly all actives have IC50 up to about 0.91 µM); conditions: recombinant PfCDPK4, Kinase-Glo ATP depletion luminescence
Calcium-dependent protein kinase 4 (Plasmodium falciparum (isolate 3D7)), sequence (Q8IBS5 whole entry, looked up): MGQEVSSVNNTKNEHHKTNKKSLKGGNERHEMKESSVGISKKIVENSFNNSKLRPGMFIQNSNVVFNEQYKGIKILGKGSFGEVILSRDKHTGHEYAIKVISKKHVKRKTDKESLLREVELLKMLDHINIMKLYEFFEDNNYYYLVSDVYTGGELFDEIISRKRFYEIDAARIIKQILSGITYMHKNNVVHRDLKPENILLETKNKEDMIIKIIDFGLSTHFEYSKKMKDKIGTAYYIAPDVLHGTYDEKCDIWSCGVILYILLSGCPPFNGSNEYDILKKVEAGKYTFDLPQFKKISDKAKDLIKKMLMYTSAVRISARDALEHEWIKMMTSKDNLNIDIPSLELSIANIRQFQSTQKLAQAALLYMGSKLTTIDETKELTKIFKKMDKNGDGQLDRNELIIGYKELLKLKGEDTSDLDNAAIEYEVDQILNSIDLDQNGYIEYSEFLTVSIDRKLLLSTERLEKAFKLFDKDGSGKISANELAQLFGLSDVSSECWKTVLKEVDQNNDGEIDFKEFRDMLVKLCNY

CCNc1cc(C)nc(Nc2ccc(NC(=O)c3ccccc3)cc2)n1
active: growth inhibition [1] 63% | growth inhibition [4] 102%
inactive: inhibition [2] 41% | inhibition [3] -1% | outcome [5] | outcome [6] | outcome [7] | outcome [8]

O=C(NCc1cccc(C(F)(F)F)c1)[C@@H]1CCCN1C(=O)c1ccc(O)c(-c2ccc(Cl)c(Cl)c2)c1
active: growth inhibition [1] 97% | growth inhibition [4] 99%
inactive: inhibition [2] -3% | inhibition [3] 2% | outcome [5] | outcome [6] | outcome [7] | outcome [8]

NC(=O)c1cccc(Nc2nccc(Nc3ccc(Oc4ccc5ccccc5c4)cc3)n2)c1
active: growth inhibition [4] 96%
inactive: growth inhibition [1] 31% | inhibition [2] 15% | inhibition [3] 5% | outcome [5] | outcome [6] | outcome [7] | outcome [8]
